Here are results for 16 molecules from PubChem BioAssay.

Activity calls are given as the source filed them. Cut-off read from the data, not from the text of the source, unless noted: active = nuclear beta-catenin stimulation mostly above about 4.2% (no sharp cut-off); inactive = mostly below about 10%.

Test [1] is described as follows: Wnt pathway potentiators raising nuclear beta-catenin – imaging, WNT3A-conditioned medium, mouse C2C12, NPC library, primary screen (AID 1117326). Note: reference of the scale not given here. Particulars: stronger effect = higher value.
Test [2] can be described thus: stimulators of insulin release from INS-1E, primary screen, cell-based, 5 mM glucose, NPC library (AID 1117329;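 active = compound raises insulin release from rat beta cells at 5 mM glucose, no numeric limit stated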; note: reference of the scale not given here). Conditions: rat INS-1E insulin secretion, at 10 µM, stronger effect = higher value.
A short description of test [3]: growth inhibition of GSK3B-pretreated HCT116 cells – cell-based, CellTiter-Glo, 0.2 to 20 µM (AID 1117336;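 active = compounds lowering colon cancer cell viability after pretreatment blocking the GSK3B kinase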). Conditions: HCT116 viability after GSK3B inhibitor, at 20 µM, stronger effect = higher value.
The nature of test [4]: inhibition of endothelial tube formation, primary screen, imaging, VEGF stimulated, CD31 staining, tube area, NPC library (AID 1117340;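 active = compound that reduces growth-factor-driven endothelial tube area in a mixed cell culture, no cutoff stated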). Particulars: VEGF-stimulated ADSC/ECFC co-culture, at 10 µM, stronger effect = higher value.
Test [5] in a line: GLP1 release stimulators, primary, NCI-H716, NPC library (AID 1117341;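 active = compound raises GLP1 secretion from the human gut endocrine cells, with no numeric limit stated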; note: reference of the scale not given here). Particulars: NCI-H716 cells, at 10 µM, stronger effect = higher value.
The nature of test [6]: HCT116 colon cancer cell growth inhibition, primary screen, CellTiter-Glo luminescence, NPC library (AID 1117342;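 active = compounds that lower survival of HCT116 colon cancer cells in the luminescence readout, no numeric limit stated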). Conditions: at 20 µM (top of the series). On the technique in general: ATP-based viability assays read luminescence as a measure of living cells.
Test [7] is described as follows: reduced SW480 viability measured with CellTiter-Glo, NPC library, primary (AID 1117343;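 active = compounds that lower viability of the colon cancer cells in the luminescence readout, with no numeric limit stated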). Conditions: CellTiter-Glo luminescence; at 20 µM (top of the series).
Test [8] in a line: NPC library primary testing for decreased DLD-1 cell viability via CellTiter-Glo (AID 1117346;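 active = compounds that lower survival of DLD-1 colon cancer cells in the luminescence readout, no cutoff given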). Particulars: DLD-1 viability, CellTiter-Glo luminescence; at 20 µM (top of the series).

As for `COC(=O)c1ccc(O)cc1`, the nuclear beta-catenin stimulation in test [1] (at 10 µM) was 1.3% (inactive); in test [1] (stimulation, at 2 µM), 0.3%. In addition, the insulin secretion stimulation in test [2] was -1.8% (inactive). Besides, in test [3], the viability decrease is -8.75% (inactive). The tube area decrease in test [4] is 4.5% (inactive). Besides, the GLP1 secretion stimulation in test [5] is 0.6% (inactive). Further, in test [6], the inhibition of viability is -9.8% (inactive). Further, the results for the viability decrease (inhibition) in test [7] and in test [8] were 18.8% (inactive) and -6.75% (inactive), respectively.

`Cc1oc(=O)oc1COC(=O)[C@@H]1N2C(=O)[C@@H](NC(=O)[C@H](N)c3ccccc3)[C@H]2SC1(C)C`: the nuclear beta-catenin stimulation was 0.5% (inactive) in test [1] (at 10 µM) and 1.3% in test [1] (stimulation, at 2 µM). Further, in test [2], the insulin secretion stimulation was -1% (inactive). Besides, in test [3], the viability decrease was -11.1% (inactive). Moreover, the tube area decrease in test [4] is -10.3% (inactive). Also, in test [5], the GLP1 secretion stimulation is -1.9% (inactive). The inhibition of viability in test [6] was -15.2% (inactive). In addition, the values for the viability decrease (inhibition) in test [7] and in test [8] were 25.1% (inactive) and -14.8% (inactive), respectively.

Consider `COC(=O)c1nc(Cl)c(Cl)nc1N`, for which the nuclear beta-catenin stimulation in test [1] (at 10 µM) is 15.9% (active); in test [1] (stimulation, at 2 µM), 84.9%. In addition, the insulin secretion stimulation in test [2] was 2.2% (inactive). Also, the viability decrease in test [3] was 82.2% (active). The tube area decrease in test [4] is 110% (active). The GLP1 secretion stimulation in test [5] is 4.1% (inactive). In test [6], the inhibition of viability was 75% (active). Moreover, the viability decrease (inhibition) is 132% (active) in test [7] and 101% (active) in test [8].

For `CC(C)C[C@H](NC(=O)CNC(=O)[C@H](Cc1ccc(O)cc1)NC(=O)[C@H](CO)NC(=O)[C@H](Cc1c[nH]c2ccccc12)NC(=O)[C@H](Cc1cnc[nH]1)NC(=O)[C@@H]1CCC(=O)N1)C(=O)N[C@@H](CCCN=C(N)N)C(=O)N1CCC[C@H]1C(=O)NCC(N)=O` (stereo in doubt), the nuclear beta-catenin stimulation in test [1] (at 10 µM) is -1% (inactive); in test [1] (stimulation, at 2 µM) it was -0.5%. The insulin secretion stimulation in test [2] is -0.4% (inactive). Also, the viability decrease in test [3] was 0.3% (inactive). For the same molecule, the tube area decrease in test [4] was 19.8% (inactive). For the same molecule, in test [5], the GLP1 secretion stimulation is 6% (inactive). Also, the inhibition of viability in test [6] was 6.7% (active). The viability decrease (inhibition) in test [7] is 11.3% (inactive); in test [8] it was -1.2% (inactive).

On to `Fc1ccc(C(c2ccc(F)cc2)N2CCNCC2)cc1`, for which the nuclear beta-catenin stimulation in test [1] (at 10 µM) is -0.2% (inactive); in test [1] (stimulation, at 2 µM), 0.1%. Moreover, the insulin secretion stimulation in test [2] is 16.6% (inactive). Besides, the viability decrease in test [3] is 29.7% (inactive). In test [4], the tube area decrease was 13.9% (inactive). In addition, the GLP1 secretion stimulation in test [5] was 7.5% (inactive). Moreover, in test [6], the inhibition of viability was 79.8% (active). Also, the viability decrease (inhibition) in test [7] is 72.4% (active); in test [8] it was 25.2% (inactive).

As for `CCCCCCCCCCCCCCCCCC(=O)[O][Al]`, the nuclear beta-catenin stimulation in test [1] (at 10 µM) was 0.2% (inactive); in test [1] (stimulation, at 2 µM), -0.8%. The insulin secretion stimulation in test [2] was 0.8% (inactive). In test [3], the viability decrease was 2.3% (inactive). In test [4], the tube area decrease is -3.5% (inactive). For the same molecule, the GLP1 secretion stimulation in test [5] was -1.2% (inactive). Besides, the inhibition of viability in test [6] was 5.4% (inactive). For the same molecule, the viability decrease (inhibition) in test [7] is -3.6% (inactive); in test [8], -0.7% (inactive).

Take `CCCCCCCCCCCCOCCOCCOCCOCCOCCOCCOCCOCCOCCO`: the nuclear beta-catenin stimulation in test [1] (at 10 µM) was 3.9% (inactive); in test [1] (stimulation, at 2 µM), 1.9%. Besides, the insulin secretion stimulation in test [2] was 0.8% (inactive). The viability decrease in test [3] is 78.1% (active). For the same molecule, in test [4], the tube area decrease was 47.8% (active). The GLP1 secretion stimulation in test [5] is 33.5% (active). Also, the inhibition of viability in test [6] is 96.8% (active). For the same molecule, the viability decrease (inhibition) was 124% (active) in test [7] and 104% (active) in test [8].

As for `CC1CCCCN1CCCOC(=O)c1ccc(OC2CCCCC2)cc1` (centres undefined), the nuclear beta-catenin stimulation in test [1] (at 10 µM) was 14.4% (inactive); in test [1] (stimulation, at 2 µM), 4.4%. Also, the insulin secretion stimulation in test [2] was 12.4% (inactive). Besides, the viability decrease in test [3] is 21.7% (inactive). Besides, in test [4], the tube area decrease was -14.7% (inactive). In addition, the GLP1 secretion stimulation in test [5] is 5.9% (inactive). Also, the inhibition of viability in test [6] is 83.6% (active). Also, the viability decrease (inhibition) in test [7] is 111% (active); in test [8] it was 94.7% (active).

Consider `c1ccc(CCNc2nc(-c3ccccc3)cs2)cc1`, for which the nuclear beta-catenin stimulation in test [1] (at 10 µM) is 1.5% (inactive); in test [1] (stimulation, at 2 µM), 0.6%. Also, the insulin secretion stimulation in test [2] was -1.4% (inactive). In test [3], the viability decrease was 38.9% (inactive). Also, the tube area decrease in test [4] is 34.9% (inactive). The GLP1 secretion stimulation in test [5] is -1.7% (inactive). For the same molecule, in test [6], the inhibition of viability is 57.7% (active). The viability decrease (inhibition) was 35.5% (inactive) in test [7] and 31.5% (inactive) in test [8].

As to `COc1ccc2cc(C=O)ccc2c1`, the nuclear beta-catenin stimulation in test [1] (at 10 µM) was 0.1% (inactive); in test [1] (stimulation, at 2 µM), 0.2%. For the same molecule, the insulin secretion stimulation in test [2] was 0.95% (inactive). The viability decrease in test [3] was 17.4% (inactive). Also, in test [4], the tube area decrease is -8.2% (inactive). Also, the GLP1 secretion stimulation in test [5] was -3.7% (inactive). Further, the inhibition of viability in test [6] is 16.4% (inactive). In addition, the viability decrease (inhibition) in test [7] is 7% (inactive); in test [8], 5.8% (inactive).

In the case of `CN1[C@@H]2CC[C@H]1CC(NC(=O)n1c(=O)[nH]c3ccccc31)C2` (some centres undefined), the nuclear beta-catenin stimulation is 1.7% (inactive) in test [1] (at 10 µM) and 1% in test [1] (stimulation, at 2 µM). Besides, the insulin secretion stimulation in test [2] was 0.4% (inactive). In test [3], the viability decrease is -2.9% (inactive). In addition, the tube area decrease in test [4] was -4.6% (inactive). For the same molecule, the GLP1 secretion stimulation in test [5] is 2.8% (inactive). Also, the inhibition of viability in test [6] was 23.7% (inactive). Moreover, the values for the viability decrease (inhibition) in test [7] and in test [8] were 5.3% (inactive) and -7.7% (inactive), respectively.

In the case of `Cc1ncc(CO)c(CN)c1O`, the nuclear beta-catenin stimulation is 1.3% (inactive) in test [1] (at 10 µM) and 2.3% in test [1] (stimulation, at 2 µM). Further, in test [2], the insulin secretion stimulation was 0.6% (inactive). The viability decrease in test [3] is 4.25% (inactive). Moreover, in test [4], the tube area decrease was -13.4% (inactive). The GLP1 secretion stimulation in test [5] was 0.1% (inactive). Further, in test [6], the inhibition of viability is -3.2% (inactive). Besides, the viability decrease (inhibition) was 91.3% (active) in test [7] and 9.5% (inactive) in test [8].

As to `CCOc1ccc(NS(=O)(=O)c2ccc(N)cc2)nn1`, the nuclear beta-catenin stimulation is -0.3% (inactive) in test [1] (at 10 µM) and 0.4% in test [1] (stimulation, at 2 µM). The insulin secretion stimulation in test [2] was -0.2% (inactive). For the same molecule, the viability decrease in test [3] is 1.55% (inactive). Further, the tube area decrease in test [4] is -25.2% (inactive). Further, the GLP1 secretion stimulation in test [5] was 2.6% (inactive). Moreover, the inhibition of viability in test [6] is -1.7% (inactive). For the same molecule, the values for the viability decrease (inhibition) in test [7] and in test [8] were 29.4% (inactive) and 4.15% (inactive), respectively.

As for `C=CCNCCCCCC[N+](C)(C)C`, the nuclear beta-catenin stimulation in test [1] (at 10 µM) is -1.4% (inactive); in test [1] (stimulation, at 2 µM) it was 0.4%. In addition, the insulin secretion stimulation in test [2] was -0.9% (inactive). In test [3], the viability decrease was -5.7% (inactive). In addition, in test [4], the tube area decrease is -1.9% (inactive). In addition, the GLP1 secretion stimulation in test [5] is -0.6% (inactive). For the same molecule, in test [6], the inhibition of viability is -3.1% (inactive). In addition, the viability decrease (inhibition) in test [7] and in test [8] was -2.3% (inactive) throughout.

As to `CCC(=O)O`, the nuclear beta-catenin stimulation in test [1] (at 10 µM) was -0.6% (inactive); in test [1] (stimulation, at 2 µM), 1.3%. The insulin secretion stimulation in test [2] was 3.2% (inactive). The viability decrease in test [3] is -1.2% (inactive). The tube area decrease in test [4] is -25.7% (inactive). For the same molecule, in test [5], the GLP1 secretion stimulation was -3% (inactive). The inhibition of viability in test [6] is 3.7% (inactive). The viability decrease (inhibition) is -0.5% (inactive) in test [7] and 3.7% (inactive) in test [8].

For `Cc1ccc(O)c(-n2nc3ccccc3n2)c1`, the nuclear beta-catenin stimulation in test [1] (at 10 µM) was -0.7% (inactive); in test [1] (stimulation, at 2 µM), -0.3%. In addition, in test [2], the insulin secretion stimulation was -1.4% (inactive). Moreover, the viability decrease in test [3] is 8.75% (inactive). Also, in test [4], the tube area decrease was -28.1% (inactive). Also, in test [5], the GLP1 secretion stimulation is 4.2% (inactive). Moreover, the inhibition of viability in test [6] was -0.8% (inactive). Moreover, the viability decrease (inhibition) was 40.7% (inactive) in test [7] and 13.8% (inactive) in test [8].
